From PubChem
Rows were chosen to be rich in hits. Some 18% of all compounds tested hit in one or more screens of this group.
DT40 TDP1 no CPT: qHTS for Inhibitors of human tyrosyl-DNA phosphodiesterase 1 (TDP1): qHTS in cells in absence of CPT. DT40 Tdp1-/- hTDP1 cells, no CPT, ATP luminescence, 48 h. 420,000 compounds, 15% hits. Potency, µM (highest dose often 46.2 µM), for inactives: at the highest dose activity change, negative = growth inhibition, usual class: inhibitors; note: potency is the fitted concentration of half-maximal effect; % is set by controls: 0 for no effect and ±100 for the full control effect; nearly all actives have a fitted effect of over 55% in size
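Readout: luminescence from CellTiter-Glo after 30 min in the dark at RT. Cells: DT40 Tdp1-/- with stable hTDP1, 400/well. Exposure: compounds alone, ≥48 hr, 37 °C.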
TDP1 block: inhibitors of human tyrosyl-DNA phosphodiesterase TDP1; Potency, µM (top dose mostly 130 µM), for inactives: at the top dose activity change, negative = inhibition, most hits filed as inhibitors; AID 485290; recombinant TDP1, AlphaScreen DNA substrate cleavage; 350,000 compounds, 0.28% hits; Q9NUW8; note: potency is the fitted concentration of half-maximal effect; % is set by controls: 0 for no effect and ±100 for the full control effect; nearly all actives have a fitted effect of over 40% in size
Target sequence (Q9NUW8 whole entry, looked up): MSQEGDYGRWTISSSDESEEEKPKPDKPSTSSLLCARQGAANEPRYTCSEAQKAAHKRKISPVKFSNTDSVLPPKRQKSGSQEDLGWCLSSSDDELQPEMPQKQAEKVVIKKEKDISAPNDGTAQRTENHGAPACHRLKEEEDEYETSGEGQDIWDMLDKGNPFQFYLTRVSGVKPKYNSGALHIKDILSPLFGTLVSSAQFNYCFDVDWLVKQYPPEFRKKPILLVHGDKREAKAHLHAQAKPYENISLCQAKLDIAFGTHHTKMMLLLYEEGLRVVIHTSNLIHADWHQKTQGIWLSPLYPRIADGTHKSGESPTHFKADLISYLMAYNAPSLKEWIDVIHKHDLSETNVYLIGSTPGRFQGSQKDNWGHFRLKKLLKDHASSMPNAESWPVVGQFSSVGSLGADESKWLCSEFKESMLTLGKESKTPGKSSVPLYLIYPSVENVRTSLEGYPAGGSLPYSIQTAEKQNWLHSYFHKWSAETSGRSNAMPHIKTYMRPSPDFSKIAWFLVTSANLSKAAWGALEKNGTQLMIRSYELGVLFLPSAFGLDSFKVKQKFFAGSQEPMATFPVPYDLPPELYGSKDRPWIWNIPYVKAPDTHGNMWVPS
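Enzyme-compound mixtures sat 15 min at room temperature, followed by a 5 min reaction with 15 nM final substrate and 10 min with AlphaScreen beads. Recombinant human Tdp1 was used at 1 nM final.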
IL1B secr inh: inhibitors of inflammasome signaling (IL-1 beta secretion); 360,000 compounds, 4.7% hits; activity change, % at 57.5 µM; THP-1 LPS/ATP IL-1B secretion, AlphaLISA, 16 h; stronger effect = lower value; in the data active = activity change below about -50%; inconclusive = mostly about -30% to -49%; note: % is set by controls: 0 for no effect and ±100 for the full control effect
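THP-1 cells pretreated 1 hr with compounds (up to 57.5 uM final), then stimulated with LPS (250 ng/mL final) plus ATP (1.25 mM final); secreted IL-1B measured by AlphaLISA after 16 hr, decreased signal indicating inhibition.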
HepG2 tox: HepG2 cytotoxicity, counter-screen for TGF-b inhibitors; 410,000 compounds, 0.76% hits; HepG2 CAGA-GFP viability, ATP luminescence, 18 h; Potency, µM (titrated, usually from 46.1 µM), for the others: at the top dose activity change, negative = cytotoxicity, hits mostly cytotoxic; note: potency is the fitted concentration of half-maximal effect
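HepG2 CAGA-GFP cells (1000/well, DMEM with 1% FBS) received compound, then TGF-beta at 500 pg/mL final, and were incubated 18 hours at 37 degrees C. Viability was read by CellTiter-Glo luminescence. Media-only wells were set as complete cell-killing and DMSO as no toxicity.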
TDP1 cell CPT: growth inhibition of DT40 Tdp1-/-;hTDP1 cells with camptothecin (screen for TDP1 inhibitors); 420,000 compounds, 12% hits; Potency, µM (doses to about 46.2 µM), without a hit: at the top dose activity change, negative = growth inhibition, actives largely listed as inhibitors; chicken DT40 Tdp1-/-;hTDP1 cells + 20 nM CPT, ATP luminescence, 48 h; note: potency is the fitted concentration of half-maximal effect; % is set by controls: 0 for no effect and ±100 for the full control effect; nearly all actives have a fitted effect of over 55% in size
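Chicken DT40 Tdp1-/- cells stably complemented with human TDP1 were seeded at 400 cells/well in medium containing 20 nM camptothecin, exposed to pin-transferred compounds, and grown at 37 °C for at least 48 hr. Viability was read as ATP luminescence.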
TGFb inhibitor: TGF-b pathway inhibition. HepG2 CAGA-GFP TGF-b/SMAD3 reporter, GFP fluorescence, 18 h; TGF-beta stimulated, 500 pg/mL final. Potency, µM (highest dose often 46.1 µM), inactives show top-dose activity, negative = inhibition, most hits filed as inhibitors. 410,000 compounds, 1.2% hits. AID 588855; note: potency is the fitted concentration of half-maximal effect; % is set by controls: 0 for no effect and ±100 for the full control effect; nearly all actives have a fitted effect of over 65% in size
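First, reporter cells (HEPG2 CAGA-GFP) rested 2 h at 37 degrees C. Next, compounds were pinned in and TGF-beta added to 500 pg/mL final. After 18 h, GFP was imaged per cell and summed per well.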
Numbers without * were called inactive; i = inactive; ? = inconclusive; / = no result given; [ ] = another dose, or the depositor's remark. Unless noted, calls come from the whole dose curve; as a rule, active = well fitted curve in the direction sought with a large enough effect; inconclusive = small, poorly fitted or top-dose-only effect, or another doubt; inactive = no such curve, though single readings can be large; an effect the other way counts as inactive or inconclusive.

SMILES | DT40 TDP1 no CPT | TDP1 block | IL1B secr inh | HepG2 tox | TDP1 cell CPT | TGFb inhibitor
O=C1NCCCc2c1oc1cc(Br)c(O)c(Br)c21 | ? | -5% | ? | -20% | 16µM* | ?
CCOC(=O)c1ccccc1NC(=O)CSc1nc2ncccc2[nH]1 | ? | 4% | / | -1% | ? | -16%
CCOC(=O)CNC(=O)CSc1nc2ncc(Br)cc2[nH]1 | -4% | 4% | 15 | 16% | -23% | ?
C[C@H]1Cc2c(COc3ccccc3)nc3c(c2CO1)CN(C(=O)C1CCCCC1)CC3 | / | 8%[12.3 µM] | / | / | / | /
O=[N+]([O-])c1ccc(NC(=S)N/C(=N/CS(=O)(=O)c2ccccc2)c2ccccc2)cc1 | 23µM* | 3% | -8 | 1% | ? | 1%
Cc1ccc(NC(=O)CSc2nc(-c3cccs3)cc(C(F)(F)F)n2)cc1C | 5.8µM* | 2% | / | -9% | 7.3µM* | 30%
CN1C(=O)[C@H]2[C@@H](c3ccc(C(F)(F)F)cc3)N[C@]3(CCCN(Cc4ccc(F)cc4)C3=O)[C@H]2C1=O | 7.3µM* | / | 14 | 3% | 9.2µM* | -9%
CCOc1ccc(/C=C/C(=O)Nc2sc3c(c2C(=O)OC)C(C(=O)OC)CC3)cc1 (stereo not given) | 9.2µM* | -13%[12.3 µM] | / | 1% | 9.2µM* | -1%
O=C(CSc1nnc(-c2ccc(Cl)cc2)c(-c2ccc(Cl)cc2)n1)NC1CCCC1 | ? | 1% | / | 0% | ? | 0%
COc1ccccc1CNc1nc(NCCN2CCNC2=O)c2sccc2n1 | ? | / | 41 | -7% | 18µM* | 23%
Cc1ccc(C)c(N2CCN(CCCNc3ncnc4onc(-c5ccc(Cl)cc5)c34)CC2)c1 | 16µM* | -5% | / | 0% | ? | 6%
OC(CBr)C[n+]1cc(Br)cc2ccccc21 (stereo not given) | 8.9µM* | / | / | -12% | 7.1µM* | -2%
CCC1=Nc2cc(C(=O)NCCN(CC)CC)ccc2Sc2ccccc21 | ? | -2%[12.3 µM] | / | -29% | ? | -29%
COc1cc(OC)c(NC(=O)CCc2nc(-c3ccc(C)cc3)no2)cc1Cl | 23µM* | 11% | -3 | -47% | 18µM* | -15%
Cc1ccc(S(=O)(=O)/N=C2\C(=O)c3ccccc3C([O-])=C2n2cc[n+](CCC(C)C)c2)cc1 | 16µM* | 6% | 44 | 7.1µM* | 16µM* | 4µM*
O=C(Nc1ccc2nc(SCC(=O)N3CCCC3)sc2c1)c1cccc(Br)c1 | 16µM* | 2% | / | -33% | ? | -10%
CCOC(=O)c1c(C)c(C(=O)N2CCN(c3ccccc3)CC2)c(C)n1C | -25% | 5% | -69* | -16% | -21% | -20%
COC(=O)Cc1ccc(NC(=O)c2ccc(C(C)(C)C)cc2)cc1 | ? | 4% | -50* | -30% | ? | 9%
CC1COc2ccccc2N1C(=O)c1ccc(Cl)cc1 (stereo not given) | -20% | / | 16 | -2% | -7% | -20%
Cc1ccc(C)c(S(=O)(=O)N2CCN(Cc3cc4c(cc3O)OCO4)CC2)c1 | -36% | 8% | -21 | -46% | ? | -15%
Cc1nn(CC(C)C)c(Cl)c1C(=O)N(C)CC(=O)Nc1c(Cl)cccc1Cl | -17% | 0% | i | 19% | -11% | -2%
Cc1ccc(C(=O)c2oc3ccccc3c2NC(=O)COc2ccccc2Cl)cc1 | / | 3% | / | 3% | / | -8%
COc1ccc(-c2n[nH]c(C)c2-c2cscn2)c(O)c1 | 22% | 6% | -7 | -3% | -6% | -1%
O=C(Nc1nc2n(n1)C(c1ccccc1)C=C(c1ccccc1)N2)c1ccccc1 (stereo not given) | 18µM* | / | / | -11% | 16µM* | 31%
CCC(C)N(C(=O)CSc1nc(C)c(C)c(C)c1C#N)C1CCS(=O)(=O)C1 (stereo not given) | 21µM* | 1% | -5 | -11% | -6% | ?
SMILES | DT40 TDP1 no CPT | TDP1 block | IL1B secr inh | HepG2 tox | TDP1 cell CPT | TGFb inhibitor
COc1cc2oc(=O)cc(CN3CCN(c4ccccc4OC)CC3)c2cc1Cl | ? | / | 19 | 4% | -26% | -12%
O=C(CSc1cccc[n+]1[O-])Nc1cc2c(cc1Cl)C(=O)c1ccccc1C2=O | ? | -3% | -6 | -26% | 21µM* | -12%
Cc1ccc(S(=O)(=O)c2cnc(-c3ccccc3)nc2N2CCCCC2)cc1 | ? | -3% | -8 | 7% | ? | -21%
O=C(Nc1c(C(=O)Nc2cccc(C(F)(F)F)c2)oc2ccccc12)c1cc(=O)c2ccccc2o1 | ? | 5% | / | -40% | 4.1µM* | -25%
O=C(Nc1ccc(N2CCOCC2)c(Cl)c1)c1ccc2c(c1)OCCO2 | ? | 3% | ? | 1% | ? | 0%
Cc1ccc(S(=O)(=O)NCCC(=O)NC2CC2)cc1 | 2% | 0% | 6 | 14% | -3% | 24%
COc1ccc(-c2nnc(NC(=O)Cc3ccccc3)o2)cc1 | ? | 0% | -2 | -7% | ? | -4%
Cc1ccc(CNC(=O)C2CCCN(c3ncnc4c3nc3n4CCCCC3)C2)cc1 (stereo not given) | 9.2µM* | -6% | 17 | 1% | ? | -1%
Cc1cc(-c2onc(C)c2C(=O)Nc2ccc(C(F)(F)F)cc2)no1 | -2% | -4% | 27 | 1% | 4% | 11%
O=C(/C=C/c1ccc(F)cc1)NCC1Cc2cccc(-c3ncccn3)c2O1 (stereo not given) | 18µM* | / | / | / | ? | /
Cc1ccccc1OCC(=O)N(Cc1nnc(-c2ccc(Cl)cc2)o1)C(C)C | 15µM* | -5% | -14 | -21% | ? | -15%
COc1ccc2[nH]c3c(=O)n4c(nc3c2c1)SCCC4 | ? | 6% | 2 | -6% | -29% | ?
Cc1cccc(N2C(=O)CSC23C(=O)N(Cc2cccc(F)c2)c2ccccc23)c1 (stereo not given) | / | -6% | / | -26% | / | -3%
C/C=C(\C)[C@H](O)C[Si](C)(C)c1ccccc1 | / | 8% | / | / | / | /
CN(Cc1ccco1)c1cc(-c2ccc3c(c2)OCO3)ncn1 | -23% | / | / | / | -21% | /
